Bioassay records deposited in PubChem by National Center for Advancing Translational Sciences (NCATS).
nsP2pro primary = blocks chikungunya virus nsP2 protease peptide cleavage | FRET peptide cleavage, nsP2pro, fluorescence 1 h | Potency, µM (doses to about 24.9 µM), most hits filed as inhibitors | actives 1.1% (n = 31,000) | Q8JUX6 | AID 1964107; also: nearly all actives have a fitted effect of over 60% in size
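Purified recombinant nsP2pro (150 nM final) in 10 mM Tris-HCl pH 8.0 with 0.01% Tween 20 was preincubated 15 min at room temperature with compound (7 concentrations, up to 25 uM). FRET peptide 2 substrate (2.5 uM final) was then added; fluorescence was read after 1 h.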
nsP2 cell sec = secondary cell-based test for CHIKV nsP2 protease inhibitors. actives 10% (n = 450). shares compounds with nsP2pro primary. cell-based CHIKV nsP2 protease reporter assay. Potency, µM (titrated, usually from 51.1 µM), hits mostly inhibitors; also: nearly all actives have a fitted effect of over 70% in size
NSP2 full ctr = full-length CHIKV NSP2 protease inhibition, selectivity; Potency, µM (doses to about 50.7 µM), usual class: inhibitors; Full-length CHIKV NSP2 protease enzymatic counterscreen; AID 1964101; shares compounds with nsP2pro primary; actives 39% (n = 410); also: nearly all actives have a fitted effect of over 65% in size
Furin counterscr = human furin inhibition, counterscreen for nsP2pro inhibitors; shares compounds with nsP2pro primary; Recombinant human furin enzymatic counterscreen, fluorogenic substrate; Potency, µM (doses to about 50.6 µM), actives largely listed as inhibitors; actives 6% (n = 410)
nsP2 NS23 pep = nsP2pro inhibition on native NS2/3 peptide substrate. shares compounds with nsP2pro primary. Potency, µM (highest dose often 51 µM), actives largely listed as inhibitors. AID 1964103. Purified CHIKV nsP2 protease, endogenous NS2/3 peptide cleavage. actives 34% (n = 410); also: nearly all actives have a fitted effect of over 55% in size
Papain cs = inhibits papain in a CHIKV nsP2 protease selectivity counterscreen | shares compounds with nsP2pro primary | actives 5% (n = 410) | purified papain protease activity, enzymatic inhibition | Potency, µM (doses to about 51 µM), actives largely listed as inhibitors | AID 1964104
Target sequence (P00784 whole entry, looked up): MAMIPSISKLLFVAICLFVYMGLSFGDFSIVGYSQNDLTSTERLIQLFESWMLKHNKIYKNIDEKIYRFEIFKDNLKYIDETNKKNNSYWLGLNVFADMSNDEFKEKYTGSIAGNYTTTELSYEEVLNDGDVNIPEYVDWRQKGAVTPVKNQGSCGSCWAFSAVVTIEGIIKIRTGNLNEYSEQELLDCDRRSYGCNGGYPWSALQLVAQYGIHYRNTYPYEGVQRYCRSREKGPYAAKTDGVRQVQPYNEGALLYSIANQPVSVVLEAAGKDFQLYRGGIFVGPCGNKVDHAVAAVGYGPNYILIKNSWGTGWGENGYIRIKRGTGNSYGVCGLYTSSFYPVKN
nsP2pro confirm = CHIKV nsP2 protease inhibition, confirmatory qHTS | shares compounds with nsP2pro primary | CHIKV nsP2 protease enzymatic activity, qHTS | Potency, µM (highest dose often 25.5 µM), most hits filed as inhibitors | actives 43% (n = 410); also: nearly all actives have a fitted effect of over 75% in size
HCV NS3 counter = HCV NS3/4A protease inhibition, counterscreen. shares compounds with nsP2pro primary. HCV NS3/4A protease biochemical counterscreen. Potency, µM (doses to about 50.9 µM), most hits filed as inhibitors. actives 20% (n = 410). AID 1964106; also: nearly all actives have a fitted effect of over 55% in size
Of the large screens only hits and unclear results are named; the others gave an inactive call (follow-up assays come after a bar, where shown). The full list was thinned out, with hits kept by preference. Calls follow the shape of the full dose curve.

Cc1cc(C)nc(NC(=S)N2CCN(c3ccc(Cl)c(C(F)(F)F)c3)CC2)c1	none
Cc1nc(-c2c3n(c(=O)n(Cc4ccccc4C(F)(F)F)c2=O)CCCCC3)no1	none
CN1C[C@H](C(=O)Nc2ccccc2)C[C@H]1c1cccc(C(F)(F)F)c1	none
COC(=O)Nc1c(N)nc(-c2nn(Cc3ccccc3F)c3ncc(F)cc23)nc1N	none
CCC(=O)NC[C@@H]1C[C@H]1c1cccc2c1CCO2	none
O=[S+]1([O-])N(Cc2ccccc2)C[C@@H](O)[C@]12CCN(Cc1ccc(C(F)(F)F)nc1)C2	none
Cc1nn2c(c1-c1ccccc1[S+](C)(=O)[O-])N(CCCc1ccccc1)CCC2	none
CC(C)(C)OC(=O)N1CCN(c2cccc(NCc3ccc(-c4ccc(C#N)cc4)o3)c2)CC1	none
Cc1ccc(S(=O)(=O)c2ccc([N+](=O)[O-])cn2)cc1	nsP2pro primary 0.35µM | nsP2 cell sec 2.1µM | NSP2 full ctr 1.5µM | Furin counterscr 12µM | nsP2 NS23 pep 1.8µM | Papain cs inactive | nsP2pro confirm 0.56µM | HCV NS3 counter 2.9µM
COc1cccc(-c2ccc(CN3CCCC(N[S+](=O)([O-])c4c(C)noc4C)C3)cc2)c1 (configuration not stated)	none
O=C(Nc1nc(-c2ccccc2)cs1)c1ccncc1NS(=O)(=O)c1ccc2c(c1)CCC2	none
Cn1c(=O)n(C)c2cc(N3CCCC3)c(NC(=O)Nc3ccccc3)cc21	none
CC1=C2CC(O)(C(C)(C)O)C(O[C@@H]3O[C@H](CO)[C@@H](O)[C@H](O)[C@H]3O)CC(C)C2CC1=O (some centres not stated)	none
CC(=O)c1ccc(-n2c(CCC(=O)O)ccc2-c2cccs2)cc1	none
O=C(Nc1ccc(OC(F)(F)F)cc1)c1cc2ccccn2n1	none
COC(=O)c1ccc2c(c1)/C(=C/c1cc(Br)c(O)c(Br)c1)C(=O)N2	none
COC(=O)[C@H](O)[C@H]1C(C)(C)[C@H](OC(C)=O)[C@@]2(O)C(=O)[C@]1(C)C1CC[C@]3(C)C(CC(=O)O[C@H]3c3ccoc3)[C@]13O[C@@H]32 (some centres not stated)	nsP2pro primary inconclusive | nsP2 cell sec inactive | NSP2 full ctr inconclusive | Furin counterscr inactive | nsP2 NS23 pep inactive | Papain cs inactive | nsP2pro confirm inactive | HCV NS3 counter inconclusive
COC(=O)[C@H](O)[C@H]1C(C)(C)[C@H](OC(=O)C(C)C)[C@@]2(O)C(=O)[C@]1(C)C1CC[C@]3(C)C(CC(=O)O[C@H]3c3ccoc3)[C@]13O[C@@H]32 (some centres not stated)	nsP2pro primary inconclusive | nsP2 cell sec inactive | NSP2 full ctr inconclusive | Furin counterscr inactive | nsP2 NS23 pep inactive | Papain cs inactive | nsP2pro confirm inconclusive | HCV NS3 counter inactive
Cc1cnccc1-c1nc(Nc2ccc(F)c(F)c2)c2ccccc2n1	none
CN(C)c1ccc(CNc2nc(-c3ccco3)nn2C(=O)c2cccc([N+](=O)[O-])c2)cc1	none
O=C(Nc1ccc(OC(F)(F)F)cc1)c1nc2ccccc2nc1N1CCCCC1	nsP2pro primary inconclusive | nsP2 cell sec inactive
N#Cc1ccc(N2C[C@@H]3OCC(=O)N(CC4CCCCC4)[C@@H]3C2)nc1	none
S=C(SSC(=S)N1CCCCC1)N1CCCCC1	nsP2pro primary 2.5µM | nsP2 cell sec 13µM | NSP2 full ctr 15µM | Furin counterscr inactive | nsP2 NS23 pep 16µM | Papain cs inactive | nsP2pro confirm 3.6µM | HCV NS3 counter inactive
CC(=O)Nc1ccc(NC(=O)c2cnn3c(C)cc(C)nc23)cc1	none
Cc1cc(C)nc(NC(=S)N2CCN(c3nccc4ccccc34)CC2)c1	none
COc1cccc(-c2ccc(CN3CCCC(NC(=O)c4ccc(Cl)cc4)C3)cc2)c1 (configuration not stated)	none
Cc1cccc(-c2nc3c4ccccc4n(CC(=O)Nc4cc(F)ccc4F)c(=O)n3n2)c1	none
O=C1CCC[C@@H]2[C@@H]3CCC[N@+]4([O-])CCC[C@H](CN12)[C@H]34	none
CO[C@H]1C[C@@H]2CC[C@@H](C)[C@@](O)(O2)C(=O)C(=O)N2CCCC[C@H]2C(=O)O[C@H]([C@H](C)C[C@@H]2CC[C@@H](OCCO)[C@H](OC)C2)CC(=O)[C@H](C)/C=C(/C)[C@@H](O)[C@@H](OC)C(=O)[C@H](C)C[C@H](C)\C=C/C=C\C=C/1C	none
Cc1ccc(-n2nc(C)c([C@@H]3C=C[C@@H](NCc4ccc(F)cc4)C3)c2C)cc1Cl	none
CCCCNC(=O)CN1CCN(c2ncc(NC(=O)c3ccc(Cl)cc3)cc2C(=O)O)CC1	nsP2pro primary inconclusive | nsP2 cell sec inactive | NSP2 full ctr 14.6µM | Furin counterscr inactive | nsP2 NS23 pep inactive | Papain cs inactive | nsP2pro confirm inactive | HCV NS3 counter inactive
COc1ccc(-n2c(C)cc(-c3nnc4n3CCCCC4)c2C)cc1	none
N#Cc1cc(NC(=O)Nc2nnc(-c3ccncc3)s2)ccc1F	none
Cc1ccc(S(=O)(=O)Nc2cnccc2C(=O)Nc2ccncc2)cc1	none
